Data as given in PubChem BioAssay AID540308 (The Scripps Research Institute Molecular Screening Center, 2011).
About 3,500 (0.97%) of roughly 360,000 compounds were called active. What follows is part of a selection rich in actives, with near analogues and random picks from the rest. Unmarked numbers belong to inactive results.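 The calls were made as follows: active = activation above a per-plate cutoff, the mean activation of sample wells on that plate plus 3 SD (cut at about 8% in these data); inactive = the rest.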

Each compound was assayed against Melanocortin receptor 4 (Homo sapiens) (UniProt P32245) (assay: activators of MC4R beta-arrestin recruitment – cell-based, luminescence, agonist arm of biased-ligand search, primary screen (AID 540308)). Conditions: U2OS MC4R beta-arrestin complementation, at 8.9 µM, hits give high values, percent of melanotan II response, DMSO zero.
Melanocortin receptor 4 (Homo sapiens), sequence (P32245 whole entry, looked up): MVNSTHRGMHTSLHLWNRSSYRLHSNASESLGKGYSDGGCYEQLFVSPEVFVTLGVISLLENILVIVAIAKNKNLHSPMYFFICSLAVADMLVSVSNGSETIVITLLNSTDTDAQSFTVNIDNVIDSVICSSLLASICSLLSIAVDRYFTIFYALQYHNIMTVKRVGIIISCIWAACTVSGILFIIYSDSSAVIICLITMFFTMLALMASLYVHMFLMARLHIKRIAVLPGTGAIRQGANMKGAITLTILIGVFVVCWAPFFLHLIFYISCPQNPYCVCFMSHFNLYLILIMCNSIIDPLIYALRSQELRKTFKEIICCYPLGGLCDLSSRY
`CCC(=O)N1CCC(C)(C(=O)Nc2cc(OC)c(OC)c(OC)c2)C1` (centres undefined) gave an activation of -0.53%.
In the case of `COc1ccccc1N1CCN(C(=O)c2cn(-c3ccccc3)nc2-c2cccnc2)CC1`, the activation is reported as 0.24%.
`CN(C)CCNC(=O)c1ccc(-c2cn3c(-c4ccc(Oc5ccccc5)cc4)cnc3cn2)cc1` was tested, and the activation was 1.4%.
For `CCNC(=O)C1(C)CCN(C(=O)c2ccccc2)C1` (centres undefined), the activation was 1.33%.
`COc1cccc(CNc2nc3cc(-c4csc5ccccc45)sc3c(=O)n2C)c1` was tested, and the activation was 6.53%.
For `CCc1nc2c(OCC(N)=O)cccn2c1N(C)C(=O)c1ccc(OC)cc1`, the activation was -1.44%.
`Cc1ccc(CCC(=O)Nc2ncc(Cc3cc(Cl)ccc3Cl)s2)o1` was tested, and the activation was 10.3% (active).
In the case of `CC(=O)c1cccc(-c2cnc3c(NC=O)cc(-c4ccccc4Oc4ccccc4)cn23)c1`, the activation is reported as 3.06%.
For `CCC(=O)c1cc2c(cc1NC(=O)c1cccs1)OCCO2`, the activation was 23.2% (active).
Compound `CC(=O)Nc1ccc(-c2ccnc3c2CC(C(=O)NC(C)C)O3)cc1` (centres undefined) has an activation of -1.59%.
With `COc1cc(NC(=O)c2[nH]cnc2C(N)=O)cc(C(=O)Nc2cccc(C(F)(F)F)c2)c1` the activation was 1.84%.
`COCCN(CCOC)S(=O)(=O)c1ccc(C(=O)Nc2nc3c(s2)CCc2ccccc2-3)cc1` was tested, and the activation was 15.6% (active).
`COc1ccc(/C=C/C(=O)OCC(=O)NC2CCCCCC2)cc1OC` gave an activation of 0.56%.
With `COc1ccc(C(CCN(Cc2ccc(OC)c(OC)c2)C(=O)CCl)c2ccccc2)cc1` (centres undefined) the activation was 22.9% (active).
`COc1cccc(C(NC(C)=O)c2nc(-c3cnc4ccccc4c3)cs2)c1` (centres undefined) showed an activation of -2.35%.
With `COc1ccc(Cn2c(C)c(C)c(C#N)c2NC(=O)Nc2ccc(F)cc2)cc1` the activation was 9.65% (active).
`CCCc1c(C)nc2c(Br)cccc2c1Cl` showed an activation of 0.46%.
Compound `O=C(Nc1nnc(COc2ccccc2)s1)Nc1ccccc1F` has an activation of -0.21%.
In the case of `CCN(CC)C(=O)Oc1ccc(Br)cc1C(=O)Nc1ccc(F)c(Cl)c1`, the activation is reported as 11.6% (active).
`Cc1cc(C)cc(NS(=O)(=O)Cc2ccccc2)c1` showed an activation of 0.25%.
Work on `CC(C)c1cc(C(=O)NC2CCCCCC2)c2ccccc2n1` yielded an activation of -0.07%.
With `O=C(NCc1ccccc1)C1CCCN(S(=O)(=O)c2cccs2)C1` (centres undefined) the activation was 1.44%.
With `CC1(C(=O)Nc2cccnc2)Cc2c(-c3ccccc3)ccnc2O1` (centres undefined) the activation was -1.27%.
In the case of `COc1ccc(CNC(=O)c2ccc(Br)s2)cc1OC`, the activation is reported as -3.45%.
Work on `Cc1ccc(Nc2nnc(SC(C)C(=O)NC3CC3)s2)cc1` (centres undefined) yielded an activation of 1.11%.
In the case of `CCOC(=O)c1nn(-c2ccccc2F)c2nc(Nc3ccccc3)cc(=O)n12`, the activation is reported as 10.2% (active).
Work on `CCN(C(=O)COC(=O)c1ccc(COc2ccc3c(C)cc(=O)oc3c2)cc1)C1CCS(=O)(=O)C1` (centres undefined) yielded an activation of -3.78%.
`Cc1ccc(NC(=O)O/N=C/c2cccc([N+](=O)[O-])c2)cc1` gave an activation of -5.02%.
Work on `CCOC(=O)C1(C)CCCN(C(=O)c2ccc(F)c(Cl)c2)C1` (centres undefined) yielded an activation of -0.39%.
`Clc1ccc(-c2cccc3nccn23)cc1` showed an activation of -0.44%.
For `COc1ccc(Cl)cc1C(=O)Nc1ccc(N(C)C(C)=O)cc1`, the activation was 0.11%.
Work on `COc1cc(/C=C/C(=O)OCC(=O)c2ccccc2)cc(OC)c1OC` yielded an activation of -2.53%.
With `COC(=O)c1ccc(Sc2ccc(F)cc2)c(N)c1` the activation was -1.17%.
In the case of `COc1ccc(-n2nnc3c(=O)n(CC(=O)N4CCC(Cc5ccccc5)CC4)cnc32)cc1`, the activation is reported as 3.13%.
`O=C(NCCc1c[nH]c2ccc(Cl)cc12)c1ccc([N+](=O)[O-])cc1` was tested, and the activation was 10.4% (active).
`Cc1c(C#N)c(NC(=O)c2ccccc2)n(Cc2ccccc2)c1C` was tested, and the activation was 1.54%.
Compound `COc1ccc(OCc2cc(C(=O)NCC3(C)COC3)no2)c(Cl)c1` has an activation of -0.53%.
`COc1cc(NC(=O)c2cccs2)ccc1NC(=O)c1ccccc1Cl` gave an activation of 0.56%.
For `CCCCCNC(=O)c1cccnc1SCC(=O)Nc1ccccc1OC`, the activation was -0.84%.
In the case of `Cc1nc2nc(SCC(=O)Nc3cccc(F)c3)[nH]c2cc1Br`, the activation is reported as 4.22%.
`COc1ccc(-c2cc3nc(NCCOc4ccccc4)ccn3n2)cc1` was tested, and the activation was 4.13%.
In the case of `COC(=O)c1sccc1NC(=O)c1ccc(Cl)cc1`, the activation is reported as 3.1%.
In the case of `O=C(c1cc(-c2ccc(O)cc2)on1)N1CCOCC1`, the activation is reported as -1.26%.
Work on `CN1CCN(C(=O)c2ccc(-c3cc4nc(NCc5cccnc5)n(C)c(=O)c4s3)cc2)CC1` yielded an activation of -1.19%.
For `CC(C)Nc1ncnc2c1nnn2Cc1ccccc1`, the activation was -0.12%.
`CSc1ccc(CNC(=O)C2(C)CCCN2C)cc1` (centres undefined) showed an activation of 1.3%.
In the case of `Cc1ccc(NC(=S)NC(=O)c2ccc(-c3ccccc3)cc2)cc1`, the activation is reported as 8.85% (active).
`Cc1ccc2nc(-c3ccc(SCC(=O)Nc4cc(C)on4)nc3)[nH]c2c1` gave an activation of -0.33%.
`COc1c(C)cc(C(O)c2ncc(-c3cccc(C(F)(F)F)c3)[nH]2)cc1C` (centres undefined) showed an activation of 2.23%.
With `CCn1c(SCC(=O)Nc2cccc(F)c2)nnc1-c1cc2cc(Br)ccc2o1` the activation was 14.9% (active).
For `CCOC(=O)C1(Cc2cccc(OC)c2)CCCN(C(=O)CCSC)C1` (centres undefined), the activation was -1.03%.
`COc1cccc(NC(=O)Nc2ccc(F)cc2)c1` gave an activation of 1.45%.
Compound `COc1ccc2oc(=N)c(C(=O)Nc3ccc(Br)cc3)cc2c1` has an activation of 1.15%.
`Cc1cc(=O)oc2c3c(cc(OCC(=O)NCC(O)c4ccccc4)c12)OC(C)(C)CC3` (centres undefined) gave an activation of 2.2%.
`COC(=O)c1cc(S(=O)(=O)N2CCN(c3cc(C)ccc3C)CC2)c[nH]1` was tested, and the activation was 9.07% (active).
Compound `CC(C)Cn1cc(-c2cncc3nccn23)cn1` has an activation of -1.32%.
`CC1(C(=O)NS(=O)(=O)c2cccc(OC(F)F)c2)CCN1C(=O)COc1ccc(Cl)cc1` (centres undefined) gave an activation of -1.09%.
`CC(=O)Nc1ccc(OC(=O)COc2ccc(Br)cc2)cc1` showed an activation of -0.49%.
Work on `COC(=O)C1=C(O)/C(=C/c2ccc(OCC(=O)Nc3ccccc3)cc2)N=C1C` yielded an activation of -2.96%.
In the case of `COc1cccc(C(O)c2ncc(-c3ccc4ccccc4c3)[nH]2)c1` (centres undefined), the activation is reported as -2.03%.
With `CC1(Oc2cccc(F)c2)CCN(Cc2ccccc2OC(F)F)C1` (centres undefined) the activation was -1.66%.
`Cc1ccc(Nc2nc(N)nc(CSc3nnc(C)s3)n2)cc1` was tested, and the activation was -0.99%.
For `O=C(Nc1nnc(Cc2ccc(Cl)cc2)s1)c1ccncc1`, the activation was -0.7%.
With `O=C(Nc1nc(-c2ccc(-c3ccccc3)cc2)cs1)c1cnccn1` the activation was 25.9% (active).
With `O=C(Nc1ccc(OCCO)cc1)c1csc([C@H]2C[C@H](O)[C@@H](CO)O2)n1` the activation was 1.86%.
`CC(C)CNS(=O)(=O)c1ccc(CCC(=O)NCc2ccc(Cl)cc2)cc1` gave an activation of 0.27%.
With `COc1ccc(Nc2cc(=O)oc3ccccc23)cc1` the activation was -0.49%.
In the case of `O=C(Nc1ccc(Cl)cc1)C1Cc2c(-c3ccc4c(c3)OCO4)ccnc2O1` (centres undefined), the activation is reported as 1.36%.
In the case of `COc1ccc(CCNC(=O)C(Sc2ccccn2)c2ccccc2)cc1OC` (centres undefined), the activation is reported as -0.76%.
With `CCCNC(=O)c1cc(C2CCCCN2S(=O)(=O)c2cn(C)cn2)on1` (centres undefined) the activation was -0.95%.
In the case of `O=C(NCc1cccnc1)c1ccc2nc([C@@H]3O[C@H](CO)[C@H](O)[C@H](O)[C@H]3O)[nH]c2c1`, the activation is reported as -1.52%.
In the case of `CC(=O)Nc1cc(-c2cccc(CO)c2)cn2c(-c3cccc(C(F)(F)F)c3)cnc12`, the activation is reported as 4.6%.
In the case of `COc1ccc(Cl)cc1-n1c(C)cc(C(=O)OCC(=O)N2CC(=O)Nc3ccccc32)c1C`, the activation is reported as 15.3% (active).
With `O=C(N[C@@H](Cc1ccccc1)C(=O)OCc1ccccc1)c1nc[nH]c1C(=O)N[C@@H](Cc1ccccc1)C(=O)OCc1ccccc1` the activation was 0.69%.
Work on `O=C(NCCNc1ccc([N+](=O)[O-])cc1Cl)c1ccccc1F` yielded an activation of -1.37%.
`COc1ccc(NC(=O)C2=C(C)NC(=O)NC2c2ccccc2[N+](=O)[O-])cc1` (centres undefined) showed an activation of -2.18%.
With `Cc1cc(C)cc(C(=O)OCC(=O)NCCNC(=O)COC(=O)c2cc(C)cc(C)c2)c1` the activation was 12% (active).
Compound `Cc1ccc(C(=O)NC(=S)Nc2ccc(N3CCOCC3)cc2)cc1` has an activation of -0.72%.
`CCCNC(=O)C1(C)CCN(C(=O)c2ccc(F)cc2Cl)C1` (centres undefined) was tested, and the activation was 0.56%.
Compound `COc1ccc(C(C)=O)cc1COc1ccc(Cl)c(C)c1` has an activation of -1.85%.
With `CSCCC(Nc1ccc(S(=O)(=O)N2CCOCC2)cc1[N+](=O)[O-])C(=O)OCC(=O)N(C(C)C)C(C)C` (centres undefined) the activation was -3.39%.
`COc1ccc(Nc2ncnc3ccc(Br)cc23)c(OC)c1` was tested, and the activation was 0.1%.
In the case of `Cc1ccc(NC(=O)COc2ccc(/C=C3/NC(=O)NC3=O)cc2)cc1`, the activation is reported as -1.81%.
Work on `COc1ccc(C(C)(NC(C)=O)c2nc(-c3ccc(S(C)(=O)=O)cc3)cs2)cc1` (centres undefined) yielded an activation of -1.32%.
`O=C(CSc1cccc2cccnc12)N/N=C/c1cccnc1` showed an activation of -5.02%.
`Cc1cc(NC(=O)CSCC(=O)NC(C)c2ccccc2)no1` (centres undefined) was tested, and the activation was 3.59%.
`O=C(Nc1ccon1)c1nc[nH]c1C(=O)NCc1ccccc1` gave an activation of -0.8%.
In the case of `CC(=O)Nc1cccc(-c2cc(NC=O)c3ncc(-c4ccc(F)c(Cl)c4)n3c2)c1`, the activation is reported as 5.15%.
In the case of `COc1ccc2ccccc2c1CNc1nnnn1C`, the activation is reported as -2.85%.
